Results on 40 compounds are retold here after PubChem BioAssay (NCI).

The panel holds about 83,000 compounds, 20% with a hit somewhere; the sample as a whole holds those more often.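 48-hour exposure, single concentration, 96-well plates; percent growth endpoint where 0 means no net growth. Active: below 10.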 Calls of active or inactive are those of the source.

In one assay the test system is HT29 colon. Kind of assay: NCI-60 one-dose screen, 48 h (100 = growth as untreated, 0 = no growth, -100 = all killed). The settings on record: 10 µM unless noted.
`COc1ccc(/C=C/C(=O)c2cc3c(N)c(C(=O)Nc4cccc5ccccc45)sc3nc2C)cc1`: the growth is 70.2% (inactive).
Same read-out and setting: the value for `Nc1ncnc2c1c(-c1cccc(Cl)c1)nn2CC(=O)N1CCOCC1` was 99.7% (inactive); that for `CC(=O)O[C@H]1CC2CCC3C(CC[C@@]4(C)C3C[C@H]([N+]3(C)CCCCC3)[C@@H]4OC(C)=O)[C@@]2(C)C[C@@H]1N1CCCCC1` (some centres undefined) was 105% (inactive); that for `c1ccc(Cn2cc3c(c2)-c2oncc2CC3)cc1` was 7.96% (active).

A further assay has as its system SNB-75 CNS. Described as above. The settings on record: 10 µM unless noted.
For `O=C1C(Cl)=C(NCCCCCCNC2=C(Cl)C(=O)c3ccccc3C2=O)C(=O)c2ccccc21`, the growth is 117% (inactive).
Turning to `CCCC/C=C/[C@@H]1C[C@H]1CCO`, the growth was 90.3% (inactive).
The same measure, in the same setting: the value for `C=C(C)[C@@H]1CC[C@]2(CO)CC[C@]3(C)[C@H](CC[C@@H]4[C@@]5(C)CC[C@H](NCO)C(C)(C)[C@@H]5CC[C@]43C)[C@@H]12` was -94.7% (active); that for `Cc1cccc(/C=C/c2c(C(=O)/C=C/c3ccccc3)c(C)nc3ccccc23)c1` was -9.89% (active); that for `Cc1ccc(-c2nc(N3CCCNCC3)c3oc(-c4ccc(C)cc4)nc3n2)cc1` was 97.7% (inactive).
Still for that read-out and setting: the value for `Cc1sc2nc(NCCc3c[nH]c4ccc(Cl)cc34)[nH]c(=O)c2c1C` was 23.5% (inactive).
Still for that read-out and setting: the value for `COc1ccc(OC)c(Nc2nnc(-c3ccc(O)c(OC)c3)o2)c1` was 15.2% (inactive); that for `COc1ccccc1NC(=O)N=Nc1c(O)[nH]c2ccccc12` was 82.7% (inactive); that for `Nc1nc2ccccc2c2c1S(=O)(=O)c1ccc(Cl)cc1C2=O` was 24.5% (inactive).
Regarding `Nc1n[nH]c2cccc(C#Cc3cccc(C(=O)Nc4cc(C(F)(F)F)cc(C(F)(F)F)c4)c3)c12`, the growth is 91.5% (inactive).
On the same count and under the same terms, the value for `CS(=O)(=O)Nc1cc(-c2ccc3ncnc(Nc4ccc5c(cnn5Cc5ccc(F)cc5)c4)c3c2)cnc1Cl` was -10.1% (active); that for `Fc1cc2c(cc1Cl)N(c1ncnc3ccc(-c4ccc5n[nH]nc5c4)cc13)CC2` was 22.1% (inactive).
Still for that read-out and setting: under `CCN1C(=S)N(c2ccccc2)C2NC(=S)N(/N=C/C=C/c3ccccc3OC)C21` (centres undefined) stands -1.02% (active); under `O=c1c2cccc3c(N4CCCC4)ccc(c32)c2nc3ccccc3n12`, 73% (inactive); under `OB1OCc2cc(/C=C/c3cccc(C(F)(F)F)c3)ccc21`, -19.3% (active).
Same read-out and setting: under `O=C(/C=C/c1ccccc1)Nc1ncc(Cc2ccccc2Cl)s1` stands 15.8% (inactive); under `CN(C)CCNC(=O)c1ccc(-c2nc3ccc4[nH]ncc4c3c3c2C2CCC3C2)cc1` (centres undefined), -12.4% (active).
On to `COC12C=C/C(=C(/C(=O)OCc3ccncc3)C(=O)CCCCCCCCC3(OC)C=C/C(=C(/C(=O)OCc4ccncc4)C(=O)CCCCCCCC1)O3)O2`, for which the growth was -57.2% (active).
On the same count and under the same terms, under `O=C(/C=C/c1cccc(Cl)c1)c1cccc(OCCCOc2cccc(C(=O)/C=C/c3cccc(Cl)c3)c2)c1` stands 81.7% (inactive).
For the compound `CCn1c(SCC(=O)N/N=C(\C)c2ccc(Cl)cc2)nc2c1c(=O)n(C)c(=O)n2C`, the growth is 79.6% (inactive).
On the same count and under the same terms, under `Cc1ccc(C[P+](c2ccccc2)(c2ccccc2)c2ccccc2)cc1` stands -3.92% (active); under `Clc1ccc2c(NC3CCC(N4CCOCC4)CC3)ccnc2c1` (centres undefined), 82.7% (inactive).
The same measure, in the same setting: under `Cc1ccc(C2=Nc3c(N)ncnc3NC(c3cccc(Nc4ccnc5cc(C(F)(F)F)ccc45)c3)C2)cc1` (centres undefined) stands 21.7% (inactive); under `COc1ccc(-c2noc(C(=O)O)c2-c2cc(OC)c(OC)c(OC)c2)cc1`, -3.43% (active); under `CCOC(=O)c1nn(-c2ccc(S(N)(=O)=O)cc2)c2nc(C)cc(=O)n12`, 94.8% (inactive).
With `CCSC(SCC)c1ccc(Cl)cc1`, the growth is 107% (inactive).
The same measure, in the same setting: under `CSc1nc2ccccc2cc1/C=C1/C=C(c2ccccc2)NC1=O` stands 79.3% (inactive); under `COC1/C=C/OC2(C)Oc3c(C)c(O)c4c(O)c(c(/C=N/Nc5ccc([N+](=O)[O-])cc5[N+](=O)[O-])c(O)c4c3C2=O)NC(=O)C(C)=C/C=C/C(C)C(O)C(C)C(O)C(C)C(OC(C)=O)C1C` (centres undefined), 67% (inactive).
Same read-out and setting: the value for `O=C1C(Cl)=C(Nc2ccc(S(=O)(=O)N3CCOCC3)cc2)C(=O)c2ccccc21` was 71.3% (inactive); that for `c1csc(-c2ccc(CNc3c4ccccc4nc4ccccc34)cc2)c1` was 36.1% (inactive); that for `Nc1ncc(-c2ccc3ncnc(Nc4cccc(Cl)c4)c3c2)cn1` was 49.8% (inactive).
In the case of `CCOC(=O)C#Cc1c(C(=O)OCC)nnn1Cc1ccc([N+](=O)[O-])cc1`, the growth is 65.3% (inactive).
For `O=C(CSc1nc2ccc([N+](=O)[O-])cc2[nH]1)Nc1ccc([N+](=O)[O-])cc1`, the growth was 29.7% (inactive).
Same read-out and setting: under `CC(C)(Sc1cc(C(C)(C)C)c(OC(=O)CCCC(=O)O)c(C(C)(C)C)c1)Sc1cc(C(C)(C)C)c(OC(=O)CCCC(=O)O)c(C(C)(C)C)c1` stands 68% (inactive); under `O=C(N(c1ccccc1)c1ccccc1)n1cc(I)c2nc(Cl)nc(Cl)c21`, 35.1% (inactive); under `NC(=O)CSc1oc(-c2ccccc2)nc1S(=O)(=O)c1ccc(Br)cc1`, 9.67% (active).
With `COc1ccc(/C=C/C(=O)c2cc3c(N)c(C(=O)Nc4cccc5ccccc45)sc3nc2C)cc1`, the growth is 53.6% (inactive).
Regarding `Nc1ncnc2c1c(-c1cccc(Cl)c1)nn2CC(=O)N1CCOCC1`, the growth was 94.2% (inactive).
In the case of `CC(=O)O[C@H]1CC2CCC3C(CC[C@@]4(C)C3C[C@H]([N+]3(C)CCCCC3)[C@@H]4OC(C)=O)[C@@]2(C)C[C@@H]1N1CCCCC1` (some centres undefined), the growth is 99.6% (inactive).
For the compound `c1ccc(Cn2cc3c(c2)-c2oncc2CC3)cc1`, the growth was 19% (inactive).
